Experimental findings from PubChem BioAssay (EPA / NIEHS) are described below.

Each structure is given as a SMILES string. Where a structure was tested more than once in an assay, its records may differ in their call. The source made the active and inactive calls. Rule for the calls: active = hit-call score of the fitted dose curve at least 0.9, where 1 is the maximum; inactive = score below 0.9.

Read-out in test [1]: Thrombomodulin, THBD (gene 7056)
The test is described as follows: BSK_CASM3C_Thrombomodulin: BioMAP Diversity Plus: CASM3C Assay for Thrombomodulin Biomarker Activity (AID 2283051).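 Note: thrombomodulin protein level measured by ELISA 24 h after dosing.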 As to conditions: primary human coronary artery smooth muscle cells; actives raise or lower the signal.

Read-out in test [2]: Tissue Factor, F3 (gene 2152)
Put plainly: BSK_CASM3C_TissueFactor: BioMAP Diversity Plus: CASM3C Assay for Tissue Factor Biomarker Activity (AID 2283052).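 Note: cell surface tissue factor protein level read by ELISA.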 As to conditions: primary human coronary artery smooth muscle cells; actives raise or lower the signal.

Read-out in test [3]: Interferon-gamma inducible Protein 10 (IP10), CXCL10 (gene 3627)
The test is described as follows: BSK_hDFCGF_IP10: BioMAP Diversity Plus: hDFCGF Assay for Interferon-gamma inducible Protein 10 (IP10) Biomarker Activity (AID 2283053). As to conditions: primary human foreskin fibroblasts; actives raise or lower the signal. In a few lines: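 Primary foreskin fibroblasts, human; 24 h compound exposure; IP-10 by ELISA; bidirectional fit vs DMSO.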

Read-out in test [4]: Urokinase-type plasminogen activator receptor (uPAR), PLAUR (gene 5329)
Put plainly: BSK_CASM3C_uPAR: BioMAP Diversity Plus: CASM3C Assay for Urokinase-type plasminogen activator receptor (uPAR) Biomarker Activity (AID 2283054).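 Note: cell-surface uPAR protein level quantified by ELISA.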 The settings on record: primary human coronary artery smooth muscle cells; actives raise or lower the signal.

Read-out in test [5]: Vascular cell adhesion molecule 1 (VCAM1), VCAM1 (gene 7412)
The test is described as follows: BSK_CASM3C_VCAM1: BioMAP Diversity Plus: CASM3C Assay for Vascular cell adhesion molecule 1 (VCAM1) Biomarker Activity (AID 2283055).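 Note: VCAM-1 protein level quantified by ELISA on the cells.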 The settings on record: primary human coronary artery smooth muscle cells; actives raise or lower the signal.

Read-out in test [6]: Epidermal growth factor receptor (EGFR), EGFR (gene 1956)
Put plainly: BSK_hDFCGF_EGFR: BioMAP Diversity Plus: hDFCGF Assay for Epidermal growth factor receptor (EGFR) Biomarker Activity (AID 2283057). As to conditions: primary human foreskin fibroblasts; actives raise or lower the signal. In outline: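 hDFCGF system, primary human foreskin fibroblasts; compound 24 h; EGFR measured by ELISA; DMSO = negative control/baseline; bidirectional fitting.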

Read-out in test [7]: Interleukin-8 (IL8), CXCL8 (gene 3576)
Put plainly: BSK_hDFCGF_IL8: BioMAP Diversity Plus: hDFCGF Assay for Interleukin-8 (IL8) Biomarker Activity (AID 2283058). The settings on record: primary human foreskin fibroblasts; actives raise or lower the signal. In a few lines:
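IL-8 levels from compound-treated primary human fibroblasts were read by ELISA at 24 h, with DMSO serving as baseline for bidirectional fitting.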

The nature of test [8]: BSK_hDFCGF_Proliferation: Cell Proliferation Assessment in the BioMAP Diversity Plus: hDFCGF Assay (AID 2283059).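 Note: curves fitted for both rise and fall of signal versus DMSO baseline.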 The settings on record: primary human foreskin fibroblasts. In a few lines: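 Sub-confluent human foreskin fibroblast cultures receive test chemical […]. Relative cell number is quantified by sulforhodamine B staining (0.1%, after 10% TCA fixation) at 560 nm, with bidirectional fitting referenced to DMSO.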

Read-out in test [9]: Macrophage colony-stimulating factor (MCSF), CSF1 (gene 1435)
The test is described as follows: BSK_hDFCGF_MCSF: BioMAP Diversity Plus: hDFCGF Assay for Macrophage colony-stimulating factor (MCSF) Biomarker Activity (AID 2283060). As to conditions: primary human foreskin fibroblasts; actives raise or lower the signal. In a few lines:
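M-CSF levels, determined by ELISA, are taken at 24 h after dosing human skin fibroblasts. Responses in either direction are fitted with DMSO serving as the baseline.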

Read-out in test [10]: Collagen III, COL3A1 (gene 1281)
The test is described as follows: BSK_hDFCGF_CollagenIII: BioMAP Diversity Plus: hDFCGF Assay for Collagen III Biomarker Activity (AID 2283056). As to conditions: primary human foreskin fibroblasts; actives raise or lower the signal. In a few lines:
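Cells: human foreskin fibroblasts, primary. Dosing followed by 24 h incubation, then ELISA for collagen III. Both increases and decreases scored relative to DMSO.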

For the molecule `O=C1OC2(c3cc(Br)c(O)c(Br)c3Oc3c2cc(Br)c(O)c3Br)c2c(Cl)c(Cl)c(Cl)c(Cl)c21`, the outcome in test [1], in test [2] and in test [4] was inactive. The AC50 in test [3] is 20.8 µM (active); in [5], 9.53 µM (active); in [6], 1.96 µM (active); in [7] it was 22 µM (active); in [8], 4.03 µM (active); in [9] it was 1.56 µM (active).

As for `c1ccc2sc(SN(C3CCCCC3)C3CCCCC3)nc2c1`, the AC50 in [1] is 3 µM (active); in [8], 2.77 µM (active); in test [9], 0.951 µM (active). The outcome in [2], in test [3], in test [4], in test [5], in test [6] and in test [7] was inactive.

Consider `Cc1ccc2n[nH]nc2c1`, for which the result in test [1], in [2], in test [3], in test [4], in test [5] and in test [6] was inactive. Also, the outcome in test [7], in test [8] and in test [9] was inactive.

For `CCCCC(CC)COC(=O)/C=C\C(=O)OCC(CC)CCCC` (stereo unspecified), the result in [1], in test [2], in test [3], in [4], in [10] and in test [6] was inactive. The result in test [7] and in test [9] was inactive. Also, the AC50 in [5] was 20 µM (active); in [8] it was 10.5 µM (active).

Turning to `COc1cc(C=O)ccc1OC(=O)C(C)C`, the outcome in test [1], in test [2], in [3], in [4], in test [5] and in test [6] was inactive. Also, the outcome in test [7], in [8] and in test [9] was inactive. In addition, in test [4], the AC50 was 5.27 µM (active).

Take `CCn1c2ccccc2c2cc(N)ccc21`: the AC50 in test [1] is 2.7 µM (active). For the same molecule, the outcome in test [2], in test [3], in test [4], in test [5], in test [6] and in test [7] was inactive. Further, the outcome in test [8] and in test [9] was inactive.

In the case of `C=C[Si](OCC)(OCC)OCC`, the result in [1], in test [2], in [3], in test [4], in test [5] and in test [6] was inactive. The result in test [7] and in test [9] was inactive. Also, the half-maximal activity concentration (AC50) in [8] is 29.2 µM (active).

Regarding `CCCCCCCCCC=O`, the result in [1], in test [2], in [3], in test [4], in test [5] and in test [6] was inactive. Further, the result in [7], in test [8] and in test [9] was inactive.

As to `CCCCCCCCC=O`, the outcome in [1], in test [2], in test [3], in [4], in test [5] and in [6] was inactive. Moreover, the outcome in [7], in [8] and in test [9] was inactive.

As for `Nc1cc([N+](=O)[O-])ccc1Cl`, the result in test [1], in test [2], in test [3], in test [4], in test [5] and in test [6] was inactive. The result in [7], in [8] and in test [9] was inactive.

With `CCC(=O)OCc1ccccc1`, the outcome in test [1], in [2], in [3], in test [4], in test [5] and in [6] was inactive. Further, the result in [7], in test [8] and in test [9] was inactive.

Turning to `OC1OC[C@@H](O)[C@H](O)[C@H]1O` (stereo partly specified), the result in test [1], in test [2], in test [3], in [4], in test [5] and in [6] was inactive. The result in test [7], in test [8] and in [9] was inactive.

Take `CN(CCOc1ccc(CC2SC(=O)NC2=O)cc1)c1ccccn1` (stereo unspecified): the outcome in [1], in test [4], in test [5], in test [6] and in test [7] was inactive. For the same molecule, the AC50 in [2] was 5.59 µM (active); in [3], 0.0536 µM (active); in test [8], 13.3 µM (active); in [9], 0.0484 µM (active).

Turning to `CNC[C@H](O)c1cccc(O)c1`, the result in [1], in test [2], in test [3], in [4], in test [5] and in [6] was inactive. Further, the result in test [7], in [8] and in test [9] was inactive.

Regarding `Cc1cc(C2(c3cc(C)c(O)cc3C)OS(=O)(=O)c3ccccc32)c(C)cc1O`, the outcome in test [1], in test [2], in [3], in [4], in test [5] and in test [6] was inactive. The outcome in [7], in test [8] and in test [9] was inactive.

Regarding `Cc1ccc(O)c(C(C)(C)C)c1`, the result in test [1], in [6] and in [7] was inactive. In addition, the AC50 in test [2] was 36.3 µM (active); in [3] it was 34.9 µM (active); in [4], 20 µM (active); in [5], 30 µM (active); in [8], 13.6 µM (active); in [9], 30.9 µM (active).

With `O=P(c1ccccc1)(c1ccccc1)c1ccccc1`, the result in [1], in test [2], in test [3], in test [4], in [5] and in test [6] was inactive. Besides, the outcome in test [7], in test [8] and in test [9] was inactive.

`O=C(O)C[C@H](O)C[C@H](O)/C=C/c1c(C2CC2)nc2ccccc2c1-c1ccc(F)cc1`: the AC50 in test [1] was 0.0287 µM (active); in [2], 0.0041 µM (active); in test [5], 0.0041 µM (active); in [8], 0.992 µM (active). In addition, the result in test [3], in [4], in test [6], in test [7] and in [9] was inactive.

In the case of `CCCCC/C=C/C=C/C=O`, the outcome in [1] and in test [6] was inactive. The AC50 in test [2] is 30.8 µM (active); in test [3] it was 14.5 µM (active); in [4] it was 32.9 µM (active); in test [5], 20 µM (active); in test [7] it was 30.1 µM (active); in test [8], 4.99 µM (active). In test [9], the AC50 was 10.7 µM (active).

As for `Cc1ccc(Nc2ccc(O)c3c2C(=O)c2ccccc2C3=O)cc1`, the result in test [1], in [2], in [3], in test [4], in test [5] and in [6] was inactive. The result in [7] and in test [9] was inactive. Further, the AC50 in [8] is 2.4 µM (active).

As for `c1ccc2c(c1)c1cccc3ccc4cccc2c4c31`, the result in test [1], in [2], in test [3], in test [4], in test [5] and in [6] was inactive. Moreover, the outcome in [7], in [8] and in [9] was inactive.

As a reminder, the AC50 is the midpoint of the concentration-response curve, whichever way the signal moves.
